# Assays:
# Experiment in all cases: PBM; 200 nM protein, PBS
# Conditions in all cases: dsDNA, one strand shown
# [1] = target: MSX2 (Homo sapiens, UniProt P35548 130-214, R199I)
# [2] = target: MSX2 (Homo sapiens, UniProt P35548 130-214)
# [3] = target: MSX2 (Homo sapiens, UniProt P35548 130-214, F161Y)
# [4] = target: ALX1 (Homo sapiens, UniProt Q15699 118-204, L144V)
# [5] = target: ALX3 (Homo sapiens, UniProt O95076 139-225, N203Q)
# [6] = target: ALX1 (Homo sapiens, UniProt Q15699 118-204, L144R)
# [7] = target: ALX3 (Homo sapiens, UniProt O95076 139-225)
# [8] = target: ALX3 (Homo sapiens, UniProt O95076 139-225, L168Q)
# [9] = target: ALX3 (Homo sapiens, UniProt O95076 139-225, L168V)
# [10] = target: ALX1 (Homo sapiens, UniProt Q15699 118-204)
# [11] = target: ALX3 (Homo sapiens, UniProt O95076 139-225, N203S)
# [12] = target: NKX3-2 (Homo sapiens, UniProt P78367 192-278, P234S)
# [13] = target: NKX3-2 (Homo sapiens, UniProt P78367 192-278)
# [14] = target: PITX2 (Homo sapiens, UniProt Q99697 72-157)
# ALX1 (Homo sapiens, UniProt Q15699 118-204, L144R), sequence (Q15699 118-204 L144R): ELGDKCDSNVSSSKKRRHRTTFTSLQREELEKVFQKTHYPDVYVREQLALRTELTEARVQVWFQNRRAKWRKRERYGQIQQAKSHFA
# ALX1 (Homo sapiens, UniProt Q15699 118-204, L144V), sequence (Q15699 118-204 L144V): as the sequence (Q15699 118-204 L144R) above, with R27V counted along it
# ALX1 (Homo sapiens, UniProt Q15699 118-204), sequence (Q15699 118-204): as the sequence (Q15699 118-204 L144R) above, with R27L counted along it
# MSX2 (Homo sapiens, UniProt P35548 130-214), sequence (P35548 130-214): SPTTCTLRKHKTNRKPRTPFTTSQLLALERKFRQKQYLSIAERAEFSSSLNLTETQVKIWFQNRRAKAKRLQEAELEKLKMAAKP
# MSX2 (Homo sapiens, UniProt P35548 130-214, F161Y), sequence (P35548 130-214 F161Y): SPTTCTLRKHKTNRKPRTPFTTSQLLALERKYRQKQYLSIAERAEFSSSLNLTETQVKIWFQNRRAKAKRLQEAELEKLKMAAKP
# MSX2 (Homo sapiens, UniProt P35548 130-214, R199I), sequence (P35548 130-214 R199I): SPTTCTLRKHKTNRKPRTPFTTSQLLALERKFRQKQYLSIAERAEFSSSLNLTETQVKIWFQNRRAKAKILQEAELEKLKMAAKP
# ALX3 (Homo sapiens, UniProt O95076 139-225, L168Q), sequence (O95076 139-225 L168Q): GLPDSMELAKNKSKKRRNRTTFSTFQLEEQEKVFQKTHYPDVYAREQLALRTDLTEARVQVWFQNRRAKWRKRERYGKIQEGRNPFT
# ALX3 (Homo sapiens, UniProt O95076 139-225), sequence (O95076 139-225): as the sequence (O95076 139-225 L168Q) above, with Q30L counted along it
# ALX3 (Homo sapiens, UniProt O95076 139-225, L168V), sequence (O95076 139-225 L168V): as the sequence (O95076 139-225 L168Q) above, with Q30V counted along it
# ALX3 (Homo sapiens, UniProt O95076 139-225, N203Q), sequence (O95076 139-225 N203Q): as the sequence (O95076 139-225 L168Q) above, with Q30L, N65Q counted along it
# NKX3-2 (Homo sapiens, UniProt P78367 192-278), sequence (P78367 192-278): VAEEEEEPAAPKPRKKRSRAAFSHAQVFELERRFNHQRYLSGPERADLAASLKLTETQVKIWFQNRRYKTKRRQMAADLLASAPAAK
# ALX3 (Homo sapiens, UniProt O95076 139-225, N203S), sequence (O95076 139-225 N203S): as the sequence (O95076 139-225 L168Q) above, with Q30L, N65S counted along it
# NKX3-2 (Homo sapiens, UniProt P78367 192-278, P234S), sequence (P78367 192-278 P234S): as the sequence (P78367 192-278) above, with P43S counted along it
sequence,measurement,setting,value
ATACATAA,binding signal,[1],"11 upbm affinity estimate (log intensity, higher = more binding, comparable within an allelic series)"
same,binding signal,[2],"11.6 upbm affinity estimate (log intensity, higher = more binding, comparable within an allelic series)"
same,binding signal,[3],"11.4 upbm affinity estimate (log intensity, higher = more binding, comparable within an allelic series)"
AGAGCGCC,binding signal,[4],"6.46 upbm affinity estimate (log intensity, higher = more binding, comparable within an allelic series)"
same,binding signal,[5],"7.79 upbm affinity estimate (log intensity, higher = more binding, comparable within an allelic series)"
same,binding signal,[6],"6.49 upbm affinity estimate (log intensity, higher = more binding, comparable within an allelic series)"
same,binding signal,[7],"7.87 upbm affinity estimate (log intensity, higher = more binding, comparable within an allelic series)"
same,binding signal,[8],"7.76 upbm affinity estimate (log intensity, higher = more binding, comparable within an allelic series)"
same,binding signal,[9],"7.79 upbm affinity estimate (log intensity, higher = more binding, comparable within an allelic series)"
same,binding signal,[10],"6.45 upbm affinity estimate (log intensity, higher = more binding, comparable within an allelic series)"
same,binding signal,[11],"7.78 upbm affinity estimate (log intensity, higher = more binding, comparable within an allelic series)"
CTCTTGGC,binding signal,[4],"6.39 upbm affinity estimate (log intensity, higher = more binding, comparable within an allelic series)"
same,binding signal,[6],"6.52 upbm affinity estimate (log intensity, higher = more binding, comparable within an allelic series)"
same,binding signal,[12],"11.6 upbm affinity estimate (log intensity, higher = more binding, comparable within an allelic series)"
same,binding signal,[10],"6.47 upbm affinity estimate (log intensity, higher = more binding, comparable within an allelic series)"
same,binding signal,[13],"11.7 upbm affinity estimate (log intensity, higher = more binding, comparable within an allelic series)"
AGCGGCCT,binding signal,[1],"9.45 upbm affinity estimate (log intensity, higher = more binding, comparable within an allelic series)"
same,binding signal,[2],"9.32 upbm affinity estimate (log intensity, higher = more binding, comparable within an allelic series)"
same,binding signal,[3],"9.44 upbm affinity estimate (log intensity, higher = more binding, comparable within an allelic series)"
AGAAGGGC,binding signal,[4],"6.58 upbm affinity estimate (log intensity, higher = more binding, comparable within an allelic series)"
same,binding signal,[6],"6.68 upbm affinity estimate (log intensity, higher = more binding, comparable within an allelic series)"
same,binding signal,[10],"6.45 upbm affinity estimate (log intensity, higher = more binding, comparable within an allelic series)"
AATGAACC,binding signal,[4],"8.42 upbm affinity estimate (log intensity, higher = more binding, comparable within an allelic series)"
same,binding signal,[6],"8.46 upbm affinity estimate (log intensity, higher = more binding, comparable within an allelic series)"
same,binding signal,[10],"8.7 upbm affinity estimate (log intensity, higher = more binding, comparable within an allelic series)"
CACGCTCG,binding signal,[4],"6.33 upbm affinity estimate (log intensity, higher = more binding, comparable within an allelic series)"
same,binding signal,[14],"7.92 upbm affinity estimate (log intensity, higher = more binding, comparable within an allelic series)"
same,binding signal,[6],"6.26 upbm affinity estimate (log intensity, higher = more binding, comparable within an allelic series)"
same,binding signal,[10],"6.3 upbm affinity estimate (log intensity, higher = more binding, comparable within an allelic series)"
CGTATAAG,binding signal,[4],"8.14 upbm affinity estimate (log intensity, higher = more binding, comparable within an allelic series)"
same,binding signal,[6],"8.05 upbm affinity estimate (log intensity, higher = more binding, comparable within an allelic series)"
same,binding signal,[10],"8.12 upbm affinity estimate (log intensity, higher = more binding, comparable within an allelic series)"
GGACCCAC,binding signal,[4],"6.45 upbm affinity estimate (log intensity, higher = more binding, comparable within an allelic series)"
same,binding signal,[6],"6.3 upbm affinity estimate (log intensity, higher = more binding, comparable within an allelic series)"
same,binding signal,[10],"6.26 upbm affinity estimate (log intensity, higher = more binding, comparable within an allelic series)"
CATTAAAG,binding signal,[4],"9.86 upbm affinity estimate (log intensity, higher = more binding, comparable within an allelic series)"
same,binding signal,[6],"9.67 upbm affinity estimate (log intensity, higher = more binding, comparable within an allelic series)"
same,binding signal,[10],"10.1 upbm affinity estimate (log intensity, higher = more binding, comparable within an allelic series)"
CCTCAATC,binding signal,[4],"7.8 upbm affinity estimate (log intensity, higher = more binding, comparable within an allelic series)"
same,binding signal,[6],"7.78 upbm affinity estimate (log intensity, higher = more binding, comparable within an allelic series)"
same,binding signal,[10],"7.96 upbm affinity estimate (log intensity, higher = more binding, comparable within an allelic series)"
GCTGGCAC,binding signal,[4],"6.46 upbm affinity estimate (log intensity, higher = more binding, comparable within an allelic series)"
same,binding signal,[6],"6.45 upbm affinity estimate (log intensity, higher = more binding, comparable within an allelic series)"
same,binding signal,[10],"6.58 upbm affinity estimate (log intensity, higher = more binding, comparable within an allelic series)"
ACTTTAAA,binding signal,[4],"8.62 upbm affinity estimate (log intensity, higher = more binding, comparable within an allelic series)"
same,binding signal,[6],"8.74 upbm affinity estimate (log intensity, higher = more binding, comparable within an allelic series)"
same,binding signal,[10],"8.8 upbm affinity estimate (log intensity, higher = more binding, comparable within an allelic series)"
GACTCCCC,binding signal,[4],"6.43 upbm affinity estimate (log intensity, higher = more binding, comparable within an allelic series)"
same,binding signal,[6],"6.48 upbm affinity estimate (log intensity, higher = more binding, comparable within an allelic series)"
same,binding signal,[10],"6.25 upbm affinity estimate (log intensity, higher = more binding, comparable within an allelic series)"
CCTACGCC,binding signal,[4],"6.43 upbm affinity estimate (log intensity, higher = more binding, comparable within an allelic series)"
same,binding signal,[6],"6.36 upbm affinity estimate (log intensity, higher = more binding, comparable within an allelic series)"
same,binding signal,[10],"6.5 upbm affinity estimate (log intensity, higher = more binding, comparable within an allelic series)"

# — PMC11006913
